Experimental findings from PubChem BioAssay AID687016 (The Scripps Research Institute Molecular Screening Center, 2013) are described below.

The whole screen tested about 370,000 compounds, of which about 2,800 (0.76%) were called active. The sample as a whole holds a higher share of actives than the screen did. Values without a mark were called inactive. No stated cut-off is given here; in the data, active means inhibition above about 21%; inactive means the rest.

For the assay, the target named is E3 ubiquitin-protein ligase UHRF1 (Homo sapiens) (UniProt Q96T88). In words: UHRF1 methylated DNA binding inhibitors, primary screen, counter-screen for MBD2 inhibitor project, biochemical, TR-FRET, human UHRF1, single concentration (AID 687016).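 Further: UHRF1 SRA domain binding a hemimethylated CpG hairpin DNA probe; 0% = median of test compound wells and 100% = reference inhibitor.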 The conditions noted are these: UHRF1 binding to methylated oligo, at 4.4 µM, stronger effect = higher value.
E3 ubiquitin-protein ligase UHRF1 (Homo sapiens), sequence (Q96T88 whole entry, looked up, the tested form may be a part): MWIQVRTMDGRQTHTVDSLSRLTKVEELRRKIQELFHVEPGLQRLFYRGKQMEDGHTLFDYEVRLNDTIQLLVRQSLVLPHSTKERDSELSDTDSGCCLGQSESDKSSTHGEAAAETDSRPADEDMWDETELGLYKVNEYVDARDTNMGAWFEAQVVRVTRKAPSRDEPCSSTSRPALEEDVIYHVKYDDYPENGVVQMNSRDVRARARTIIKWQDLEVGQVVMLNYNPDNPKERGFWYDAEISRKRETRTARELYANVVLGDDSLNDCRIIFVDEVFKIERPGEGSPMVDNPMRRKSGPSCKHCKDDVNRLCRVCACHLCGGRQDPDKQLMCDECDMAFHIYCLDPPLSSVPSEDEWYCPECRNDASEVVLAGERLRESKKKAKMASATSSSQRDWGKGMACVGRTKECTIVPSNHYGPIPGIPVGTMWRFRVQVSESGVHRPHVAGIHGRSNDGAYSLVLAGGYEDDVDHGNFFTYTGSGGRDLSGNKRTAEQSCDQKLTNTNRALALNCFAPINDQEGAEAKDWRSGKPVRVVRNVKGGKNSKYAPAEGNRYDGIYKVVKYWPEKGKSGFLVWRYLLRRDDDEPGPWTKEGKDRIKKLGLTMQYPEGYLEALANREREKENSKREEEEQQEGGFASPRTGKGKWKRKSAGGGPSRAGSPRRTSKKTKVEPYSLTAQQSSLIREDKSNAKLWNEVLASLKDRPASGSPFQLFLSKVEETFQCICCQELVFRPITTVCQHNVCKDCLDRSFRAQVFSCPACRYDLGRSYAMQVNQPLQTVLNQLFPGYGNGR
In the case of `FC(F)(F)c1cccc(Cn2ccc3ccc(-c4ccc5ccn(Cc6ccccc6)c5c4)cc32)c1`, the inhibition was 0.27%.

For `O=C(NC1CCC1)c1ccc(C#CC2CC2)cn1`, the inhibition is 1.8%.

`CCc1ccccc1NC(=O)CSc1nnc(-c2cccs2)o1`: the inhibition is 1.37%.

Turning to `CC(C)(C)Cc1c(C2CCCCC2)nc2ccc(Br)cn12`, the inhibition is 0.2%.

In the case of `C=CCN1C(C(=O)OC)CN(Cc2cn(Cc3ccccc3)nn2)CCS1(=O)=O` (stereo not given), the inhibition was 15.8%.

On to `O=C(CSc1nnc(COc2ccccc2)n1-c1ccc(Cl)cc1)Nc1ccc2c(c1)OCO2`, for which the inhibition is 1.16%.

For `COc1ccc(-n2cc(CNC3CCOCC3)c(-c3cccc(F)c3)n2)cc1`, the inhibition is 21.6% (active).

For `CC(=O)Nc1nc2ncccn2c1-c1ccc(C(F)(F)F)cc1`, the inhibition is -2.41%.

In the case of `CC(C)c1ccc(NC2CCCN(C(=O)c3ccncc3)C2)cc1` (stereo not given), the inhibition was 1.9%.

As to `O=S(=O)(Cc1ccccc1)c1nc2ccccc2n1Cc1ccccn1`, the inhibition is 0.93%.

As to `COc1ccc([C@H]2OC(=O)C[C@H]2C(=O)N2CCN(c3ccccc3F)CC2)cc1OC`, the inhibition was -2.23%.

With `Cc1cc(C)cc(NC(=O)Cn2cnc3c(nnn3Cc3ccc(F)cc3)c2=O)c1`, the inhibition is 0.23%.

`Cc1cnc(C(=O)N2CCCC(C(=O)c3ccc(C(F)(F)F)cc3)C2)cn1` (stereo not given): the inhibition is 22% (active).

As to `COc1ccc(N2CCN(C(=O)c3cccs3)CC2)cc1`, the inhibition is -7.02%.

With `COC1=C[C@H](C(=O)NCCNC(C)=O)[C@H](C)[C@@H](c2ccccc2)CC1=O`, the inhibition is -3.81%.

`C=C(C)C1CC23C(=O)C4(C(=O)c5ccccc5)C[C@@]5(C)CCC(CC2C1(C)C)(C4=O)C35OC` (stereo not given in full): the inhibition is 0.2%.

In the case of `CC(C)(C)C(=O)Nc1ccc(-c2cn3cccnc3n2)cc1`, the inhibition was -3.25%.

As for `CN(C)CCNC(=O)c1ccc(Cl)c2cc3ccccc3nc12`, the inhibition was 30.7% (active).

Turning to `C[N+](C)(C)CCNC(=O)c1c[nH]c2ccccc12`, the inhibition is 21.1% (active).

On to `C[C@H]1CN([C@@H](C)CO)S(=O)(=O)c2ccc(Br)cc2O[C@H]1CN(C)C(=O)c1cnccn1`, for which the inhibition was -0.94%.

For `Cc1ccc(COC(=O)CN2C(=O)NC3(CCCC3)C2=O)cc1`, the inhibition is 42.5% (active).

In the case of `COc1ccc(S[C@]2(C(=O)N(C)C)CC(=O)N(c3ccc(OC)cc3)[C@@H]2c2ccc(OC)cc2)cc1`, the inhibition was 2.01%.

As for `CCCCn1c(N)c(N(CC(C)C)C(=O)C2CSC3(C)CCC(=O)N23)c(=O)[nH]c1=O` (stereo not given), the inhibition was 28.1% (active).

Turning to `Cc1ccc(NC(=S)NNC(=O)CSc2nnc(SCc3ccccc3Cl)s2)cc1`, the inhibition was -10.8%.

Regarding `CCN(CC(=O)Nc1ccc(NC(C)=O)cc1)C(=O)C1CC(=O)N(c2ccc3c(c2)OCCO3)C1` (stereo not given), the inhibition is 1.89%.

Turning to `O=C(CCCCCN1C(=O)C2C3C=CC(C3)C2C1=O)Nc1ccccc1` (stereo not given), the inhibition is -1.94%.

As for `CCC(C)[C@@H](C(=O)OC)N(CCc1cn(Cc2ccccc2)nn1)S(=O)(=O)c1ccccc1Br` (stereo not given in full), the inhibition was -0.53%.

In the case of `N#Cc1ccc(-c2ccc(Cl)cc2)nc1Oc1ccc(F)cc1`, the inhibition is -1.28%.

`O=C(CSc1nnc(-c2ccccn2)n1-c1ccccc1)Nc1ccc2cn[nH]c2c1`: the inhibition is -1.24%.

As to `COC(=O)C[C@@H]1CC[C@@H]2[C@@H](COc3ccc(NC(=O)Nc4ccc(F)c(F)c4)cc3C(=O)N2C)O1`, the inhibition is 0.81%.

Consider `O=C(Nc1ccccc1C(=O)N1CCCCC1)c1ccco1`, for which the inhibition is 3.17%.

With `O=C(/C=C/[C@H]1O[C@@H](n2cnc3c(NC(=O)c4ccccc4)ncnc32)[C@H](O)[C@@H]1O)NCc1ccccc1`, the inhibition is 23% (active).

On to `Cc1nn2c3ccccc3nc2n(C)c1=O`, for which the inhibition was 64.7% (active).

For the compound `O=C(Nc1c(-c2ccccc2)nc2c(Br)cc(Br)cn12)c1ccco1`, the inhibition was 1.55%.

In the case of `Cc1cccc(NC(=O)C2CCCN2S(=O)(=O)c2ccc(F)cc2)c1C` (stereo not given), the inhibition was 42.7% (active).

`COc1ccc(OCC(=O)Nc2cc(C)c(Cl)cc2OC)c([N+](=O)[O-])c1`: the inhibition is -2.47%.

Turning to `C=CS(=O)(=O)N(Cc1nnn(Cc2ccccc2)c1Br)[C@H](C(=O)OC)C(C)C`, the inhibition is 3.67%.

For `COc1ccc(N2C(=O)C(CC(=O)Nc3ccccc3)N(Cc3ccc(OC)c(OC)c3)C2=O)cc1` (stereo not given), the inhibition is 1.08%.

As to `CCCCCCCCNS(=O)(=O)/C=C/c1cc(C)ccc1CNC(=O)OC(C)(C)C`, the inhibition is -7.08%.

For the compound `CCN(C(=O)COC(=O)c1cc(S(=O)(=O)N2CCc3ccccc32)ccc1OC)C1CCS(=O)(=O)C1` (stereo not given), the inhibition is -0.66%.

Regarding `C[C@H](C(=O)N(C)c1ccccc1)[C@@H](O)c1ccc(Cl)cc1`, the inhibition is -0.97%.

Take `CCN(C(=O)[C@@H](C1CC1)[C@@H](O)c1ccc2ccccc2c1)c1ccccc1`: the inhibition was -2.68%.

Regarding `CCC(C)C(CO)NC(=O)/C=C/[C@H]1O[C@@H](n2cnc3c(NC(=O)c4ccccc4)ncnc32)[C@H](O)[C@@H]1O` (stereo not given in full), the inhibition was 19.7%.

In the case of `C=CC1=C(C(=O)O)N2C(=O)[C@@H](NC(=O)/C(=N/OCC(=O)O)c3csc(N)n3)[C@H]2SC1`, the inhibition is 93.7% (active).

As for `CC(=O)OC12CCCN(C1)/C(=C/c1ccncc1)C2` (stereo not given), the inhibition was 3.27%.

For `CC1(C)Cc2c(C#N)c(SCc3nc4ccccc4[nH]3)nc(N3CCOCC3)c2CO1`, the inhibition was 25.8% (active).

Turning to `CCC(=O)c1c(CC)c2n3c1=CC[C@H]3CC(Br)C=2` (stereo not given in full), the inhibition is 1.95%.

In the case of `CCS(=O)(=O)Nc1cc(C(=O)OC)ccc1C(=O)OC`, the inhibition is -4.74%.

Take `CCOC(=O)[C@@]12CN(C(=O)OC(C)(C)C)CC=C1N(Cc1ccc(OC)cc1)C(=O)[C@H]2CC(=O)NCc1ccc(OC)c(OC)c1`: the inhibition is -2.61%.

Consider `Cc1cc(C(=O)NN=C/C=C/c2ccco2)n[nH]1`, for which the inhibition is 5.21%.

With `COC(=O)[C@@]12CCCCC=C1N(CCc1ccc(Cl)cc1)C(=O)[C@H]2CC(=O)NCc1ccc(OC)c(OC)c1`, the inhibition is 0.86%.

On to `COc1ccc(OC)c(S(=O)(=O)Nc2cccc(-c3ccc4nncn4n3)c2)c1`, for which the inhibition is -0.61%.

For the compound `CCOC(=O)[C@]12CCCCC/C=C\1N(Cc1ccc(OC)cc1)C(=O)[C@H]2CC(=O)N1CCOCC1`, the inhibition is -3.09%.

For the compound `CCOC(=O)c1ccn(-c2nc(-c3ccco3)cc(C(F)(F)F)n2)n1`, the inhibition is 1.45%.

With `CC(C)(C)c1ccc(CSc2nnc(-c3cccs3)o2)cc1`, the inhibition was -2.34%.

With `COc1ccc(-n2c(SCC(=O)Nc3ccc4cn[nH]c4c3)nnc2-c2cccnc2)cc1`, the inhibition was 0.56%.

With `CC(CCN1CCC(C(O)(c2ccccc2)c2ccccc2)CC1)Oc1ccc(Cl)cc1` (stereo not given), the inhibition was 1.4%.

As for `C[C@@H]1Cn2cnc(C(=O)Nc3ccc(CNC(=O)OC(C)(C)C)cc3)c2C(=O)N1`, the inhibition was 2.17%.

With `Cc1cc(C)cc(NC(=O)N2CCC(N(C)CCC(C)C)CC2)c1`, the inhibition is 0.51%.

Take `O=C(CSc1nc2ccccc2n1Cc1ccccc1Cl)N/N=C\c1c[nH]c2ccccc12`: the inhibition was -1.5%.

`Cc1ccc(-n2c(SCC(=O)Nc3cccc4ccccc34)nnc2-c2ccco2)cc1`: the inhibition is -0.24%.

As for `CC(=O)N1CCCN(C2=Nc3ccccc3Sc3ccccc32)CC1`, the inhibition was 11.8%.

Take `COc1cccc(N2CCN(CC(=O)N(C)Cc3ccc(F)cc3)CC2)c1`: the inhibition is -0.26%.

As for `COC(=O)c1cccc(Cn2ccc3ccc(-c4ccc5ccn(C(=O)c6ccccc6C)c5c4)cc32)c1`, the inhibition was -1.17%.

On to `Cc1nn(-c2ccccc2)c(Cl)c1/C=N/NC(=O)c1nn(C)cc1[N+](=O)[O-]`, for which the inhibition is 23.8% (active).

With `Nn1c(SCC(=O)Nc2ccc(S(N)(=O)=O)cc2)nnc1-c1n[nH]c2c1CCC2`, the inhibition was 0.51%.

Take `O=C(Nc1ccc(N2CCN(C(=O)c3cccs3)CC2)cc1)c1cccnc1Cl`: the inhibition was -0.07%.

As to `CNS(=O)(=O)c1cccc(C(=O)OCC(=O)N2c3ccccc3NC(=O)C2(C)C)c1`, the inhibition was 5.39%.

In the case of `O=C(CN1CCCCCC1)Nc1ccc(S(=O)(=O)N2CCCCC2)cc1`, the inhibition was 62.1% (active).

Take `Cc1noc(C)c1S(=O)(=O)N1CCCC(C(=O)Nc2nccs2)C1` (stereo not given): the inhibition is -1.61%.

As for `CCOC(=O)[C@]12CCCC3=C1N(CCC3)C(=O)[C@@H](CC(=O)NCc1cccs1)C2`, the inhibition was -1.06%.

Regarding `O=S1(=O)c2ccc(Br)cc2OC[C@@H](Cc2ccccc2)N1Cc1cn(Cc2ccco2)nn1`, the inhibition is -5.15%.

With `COC(=O)C1CN(Cc2cn(Cc3ccc(F)cc3)nn2)CCS(=O)(=O)N1Cc1ccc(Cl)cc1` (stereo not given), the inhibition is 2.82%.

As for `CCOC(=O)[C@]12CCCC3=C1N(CCC3)C(=O)[C@@H](CC(=O)NCC13CC4CC(CC(C4)C1)C3)C2`, the inhibition is -0.2%.

Regarding `O=C(CCS(=O)(=O)c1ccccc1)Nc1ccc(Cl)c(Cl)c1`, the inhibition was 3.31%.

Turning to `CC(C)(C)OC(=O)NCc1cc(F)ccc1/C=C/S(=O)(=O)NCCc1ccccc1`, the inhibition is 0.11%.

Take `Cc1cc(C)n2ncc(C(=O)Nc3ccc4c(c3)OCCO4)c2n1`: the inhibition was -6.73%.

Turning to `COc1ccc2c(c1)c(=Cc1ccc(N(C)C)cc1)c1cc(-c3ccccc3)[n+](C)n12`, the inhibition is 57.8% (active).

Consider `Cc1ccc(C)c(NC(=O)CCS(=O)(=O)c2ccccc2)c1`, for which the inhibition was 5.41%.

As to `COc1ccc(C2Nc3ccccc3C(=O)N2Cc2cccs2)cc1COc1c(C)cccc1C` (stereo not given), the inhibition was 1.56%.

Consider `C[C@@H]1CN([C@H](C)CO)S(=O)(=O)c2ccc(C#C[C@@H](C)O)cc2O[C@@H]1CN(C)Cc1ccc(-c2ccccc2)cc1`, for which the inhibition is 0.52%.

With `CCN(CC)C(=O)Cn1cc(S(=O)(=O)CC(=O)NCc2ccc3c(c2)OCO3)c2ccccc21`, the inhibition is 22.7% (active).

Consider `COCCN(C(=O)c1ccco1)c1nnc(-c2ccc(OC)cc2)s1`, for which the inhibition was -1.02%.

`COC(=O)c1cccc(Cn2ccc3ccc(-c4ccc5ccn(C(=O)C6CCCCC6)c5c4)cc32)c1`: the inhibition was -1.71%.

For `CC(C)C(C#CC1CC1)N(Cc1ccc2c(c1)OCO2)C(N)=NC(=O)/C=C/c1cccc(C(F)(F)F)c1` (stereo not given), the inhibition is -0.23%.
